Screens (PubChem)
IDE exosite inh = exo-site inhibitors of human insulin-degrading enzyme; P14735; purified IDE, FL-6b probe fluorescence polarization; hits give low values; z-score at 20 µM; 6.3% of 17,000 active; AID 1259349;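 active means z-score of -3 or lower, meaning strong loss of probe binding signal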;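 further: His-tagged human IDE residues 42-1019 made in E. coli with 30 nM FL-6b probe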
Target sequence (P14735 42-1019 limits assumed): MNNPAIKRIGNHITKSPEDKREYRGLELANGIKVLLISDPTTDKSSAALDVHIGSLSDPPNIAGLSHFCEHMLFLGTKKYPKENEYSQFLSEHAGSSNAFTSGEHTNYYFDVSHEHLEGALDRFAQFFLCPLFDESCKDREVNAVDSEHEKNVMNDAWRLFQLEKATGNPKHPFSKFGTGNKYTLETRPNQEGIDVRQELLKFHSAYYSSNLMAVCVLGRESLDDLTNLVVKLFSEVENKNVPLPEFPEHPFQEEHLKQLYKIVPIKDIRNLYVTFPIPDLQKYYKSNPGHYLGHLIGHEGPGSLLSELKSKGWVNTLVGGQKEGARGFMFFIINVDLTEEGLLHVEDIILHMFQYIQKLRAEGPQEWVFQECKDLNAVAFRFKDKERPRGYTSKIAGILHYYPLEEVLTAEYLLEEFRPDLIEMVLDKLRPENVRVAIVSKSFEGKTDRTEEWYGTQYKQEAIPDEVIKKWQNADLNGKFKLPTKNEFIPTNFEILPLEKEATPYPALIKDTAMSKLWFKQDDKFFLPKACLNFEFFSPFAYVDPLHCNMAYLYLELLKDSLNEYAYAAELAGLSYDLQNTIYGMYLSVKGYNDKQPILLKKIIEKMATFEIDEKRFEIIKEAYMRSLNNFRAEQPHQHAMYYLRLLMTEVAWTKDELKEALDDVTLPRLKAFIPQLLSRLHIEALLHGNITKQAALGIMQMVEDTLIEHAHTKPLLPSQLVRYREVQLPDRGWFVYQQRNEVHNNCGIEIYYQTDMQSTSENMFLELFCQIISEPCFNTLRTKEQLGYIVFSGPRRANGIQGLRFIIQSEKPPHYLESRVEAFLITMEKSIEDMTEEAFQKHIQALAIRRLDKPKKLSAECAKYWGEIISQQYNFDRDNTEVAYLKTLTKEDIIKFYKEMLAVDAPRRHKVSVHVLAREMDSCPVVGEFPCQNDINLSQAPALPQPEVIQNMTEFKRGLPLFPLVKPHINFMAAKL
Large screens that a line does not name were inactive; ! = not confirmed by another sample. Many of the other results were omitted from the sample, so hits are more common in it than they were.

O=C(c1cccnc1)N1CCCCN2[C@H](C1)[C@@H](c1ccc(C#Cc3ccccn3)cc1)[C@@H]2CO	IDE exosite inh -3.79
CC(C)[C@H]1COCn2nncc2CC[C@H](Cc2ccc(Cl)cc2)C(=O)N1	none
O=C(Cc1ccncc1)N1C[C@@H]2N[C@H](C1)C2c1ccc(/C=C/c2ccccc2)cc1 (some centres not stated)	IDE exosite inh -4.6!
O=C(Nc1ccc(F)cc1)N1[C@@H]2CNC[C@H]1C2c1ccc(-c2cccnc2)cc1 (some centres not stated)	none
CCNC(=O)C[C@@H]1CC[C@@H]2[C@H](COC[C@@H](O)CN2C(=O)c2ccccn2)O1	none
COCC(=O)N1CC2(C1)CN(Cc1cccc(F)c1)[C@@H](CO)c1c2c2ccc(OC)cc2n1C	none
CC(C)CC#Cc1ccc([C@H]2[C@@H](CO)N3C(=O)CN(C(=O)Nc4ccc(F)cc4)C[C@@H]23)cc1	none
O=C(c1ccc2c(c1)OCO2)N1CC(=O)N2[C@H](C1)[C@H](c1ccc(-c3ccccc3)cc1)[C@@H]2CO	none
COc1cccc(NC(=O)N2CC(=O)N3[C@H](CO)[C@H](c4ccc(Br)cc4)[C@@H]3C2)c1	none
CC(C)NC(=O)N1CCCCN2[C@@H](CO)[C@H](c3ccc(Br)cc3)[C@@H]2C1	none
CCCNC(=O)N1[C@H](CO)[C@@H](c2ccc(C3=CCCC3)cc2)[C@@H]1CNC(=O)CC	none
O=C(C1CC1)N1CC(=O)N2[C@H](C1)[C@H](c1ccc(-c3ccccc3F)cc1)[C@@H]2CO	none
COc1ccc(C#Cc2ccc([C@H]3[C@H]4CN(Cc5ccncc5)CCCCN4[C@H]3CO)cc2)cc1	none
CO[C@H]1CN(C)C(=O)c2cc(NS(=O)(=O)c3ccc(Cl)cc3)ccc2OC[C@H](C)N(C(=O)NC(C)C)C[C@@H]1C	none
COc1cccc(NC(=O)Nc2ccc3c(c2)C(=O)N(C)C[C@@H](OC)[C@@H](C)CN(CC2CC2)[C@H](C)CO3)c1	none
O=C(c1cccnc1)N1CC(=O)N2[C@H](CO)[C@@H](c3ccc(/C=C/c4ccccc4)cc3)[C@@H]2C1	IDE exosite inh -4.3
COc1ccc(-c2ccc([C@@H]3[C@H]4CNCC(=O)N4[C@H]3CO)cc2)cc1	none
C/C=C/c1ccc(C2[C@H]3CNC[C@@H]2N3C(=O)Nc2ccccc2Cl)cc1 (some centres not stated)	none
CCCNC(=O)N1[C@H](CO)[C@H](c2ccccc2C2=CCCC2)[C@@H]1C#N	none
O=C1CN(Cc2ccc(F)cc2)C[C@@H]2[C@H](c3ccc(Br)cc3)[C@H](CO)N12	none
CN1c2ccc(Br)cc2[C@@H]2[C@@H](CCN2C(=O)Cc2ccccc2)[C@H]1CO	none
CS(=O)(=O)N1CC(=O)N2[C@H](C1)[C@@H](c1ccc(C#CC3CCCC3)cc1)[C@@H]2CO	none
COc1cccc(-c2ccc([C@H]3[C@@H](CO)N4C(=O)CN(C(=O)C5CCCCC5)C[C@@H]34)cc2)c1	IDE exosite inh -6.3
O=C(c1cnccn1)N1CC(=O)N2[C@H](CO)[C@H](c3ccc(/C=C/c4ccccc4)cc3)[C@@H]2C1	IDE exosite inh -5.3
O=C(c1ccc2c(c1)OCO2)N1CC(=O)N2[C@H](C1)[C@H](c1ccc(C#Cc3ccccc3)cc1)[C@@H]2CO	IDE exosite inh -3.5
O=C(C1CCCCC1)N1CC(=O)N2[C@H](CO)[C@@H](c3ccc(-c4ccccc4F)cc3)[C@H]2C1	none
O=C(N[C@H]1CC[C@@H](CC(=O)N2CCOCC2)O[C@H]1CO)c1cccc(F)c1	none
CN1C(=O)c2cc(NC(=O)c3cccc(Cl)c3)ccc2OC[C@H]2O[C@@H](CC(=O)NC3CCCCC3)CC[C@H]21	none
O=C(C[C@H]1CC[C@@H]2[C@H](COC[C@@H](O)CN2CCC(F)(F)F)O1)NCc1ccc2c(c1)OCO2	none
O=C(C[C@H]1CC[C@@H](NC(=O)c2ccc3c(c2)OCO3)[C@H](CO)O1)NCc1ccc(Oc2ccccc2)cc1	none
CCC(=O)N1CCCCN2[C@H](C1)[C@H](c1ccc(C#Cc3ccccc3)cc1)[C@@H]2CO	IDE exosite inh -4.6
Cc1ccccc1S(=O)(=O)N1CCCCN2[C@H](CO)[C@@H](c3ccc(-c4cccc(F)c4)cc3)[C@H]2C1	none
CC(C)NC(=O)N1CCCCN2[C@H](C1)[C@@H](c1ccc(C#Cc3ccccc3)cc1)[C@@H]2CO	IDE exosite inh -3.67
N#C[C@@H]1[C@H](c2ccccc2)[C@@H](CO)N1C(=O)CN1CCOCC1	none
O=C(c1ccncc1)N1CCCCN2[C@@H](CO)[C@H](c3ccc(C#Cc4ccccn4)cc3)[C@@H]2C1	none
N#C[C@H]1[C@H](c2ccc(C#Cc3ccccc3F)cc2)[C@@H](CO)N1C(=O)C1CCOCC1	IDE exosite inh -5.9
COc1ccc(-c2ccc([C@@H]3[C@H](CO)N4CCCCN(C(=O)c5ccc(F)cc5)C[C@@H]34)cc2)cc1	none
CN(C)C(=O)c1ccc(-c2ccc([C@H]3[C@H]4CN(C(=O)C5CCCCC5)CC(=O)N4[C@H]3CO)cc2)cc1	none
O=C(c1cccnc1)N1CC(=O)N2[C@H](C1)[C@@H](c1ccc(/C=C/c3ccccc3)cc1)[C@@H]2CO	IDE exosite inh -7.7
COc1ccccc1CN1CC[C@@H]2[C@H]1c1cc(C3=CCCCC3)ccc1N[C@@H]2CO	none
COCC(=O)N1CCCCN2[C@H](C1)[C@@H](c1ccc(-c3ccc(F)cc3)cc1)[C@@H]2CO	none
Cc1ccc(S(=O)(=O)N[C@@H]2CC[C@@H](CC(=O)NCc3ccncn3)O[C@@H]2CO)cc1	none
COCC#Cc1ccc([C@@H]2[C@@H](CO)N3C(=O)CN(C(=O)C4CCCCC4)C[C@@H]23)cc1	none
O=C(c1cccc(F)c1)N1CCCCN2[C@H](CO)[C@@H](c3ccc(-c4cccnc4)cc3)[C@H]2C1	none
CCC(=O)N1[C@@H]2Cn3c(ccc(-c4ccccc4F)c3=O)[C@H]1[C@@H](C(=O)NC1CCC1)[C@@H]2CO	none
O=C(Nc1ccccc1F)N1CC(=O)N2[C@H](CO)[C@H](c3ccc(-c4cccnc4)cc3)[C@@H]2C1	none
CC(=O)N1CCCCN2[C@H](CO)[C@@H](c3ccc(C#Cc4ccccc4F)cc3)[C@@H]2C1	IDE exosite inh -7.52
CCCC#Cc1ccc([C@@H]2[C@@H](CO)N3CCCCN(C(=O)NC4CCCC4)C[C@@H]23)cc1	none
CCCC#Cc1ccc([C@@H]2[C@@H](CO)N3C(=O)CN(C(=O)c4ccccn4)C[C@H]23)cc1	none
CO[C@H]1CC[C@H]2CCOc3ccc(C#N)cc3C(=O)N(C)CC3(CCCCC3)CC(=O)N(C)C[C@H]1O2	none
N#C[C@@H]1[C@@H](c2ccccc2)[C@H](CO)N1C(=O)Cc1ccccn1	none
COCC#Cc1ccc([C@@H]2[C@@H](CO)N3C(=O)CN(C(=O)C4CCC4)C[C@@H]23)cc1	none
COc1cccc(-c2ccc([C@@H]3[C@H](CO)N4CCCCN(C(=O)NC(C)C)C[C@@H]34)cc2)c1	IDE exosite inh -6.5
Cc1ccc(-c2ccc([C@H]3[C@H](CO)N4C(=O)CN(C(=O)Cc5ccccn5)C[C@@H]34)cc2)cc1	none
O=C(Cc1ccccc1)N1CC(=O)N2[C@H](CO)[C@@H](c3ccc(C#Cc4ccccc4)cc3)[C@H]2C1	none
